Whole data set: some 33,000 sequences, median “E-score (-0.5 to 0.5)” near -0.016, cut for the highest 2% near 0.32. The full list was thinned out, with the highest values kept by preference.
What follows are sequences tested against T1, Stp1 (UniProt B3LFK1) (assay: PBM E-score (8-mer binding enrichment) (E-score (-0.5 to 0.5)); higher = stronger / more preferred TF binding). Conditions: protein concentration: 200 nM; construct: GST-full length.
T1 sequence: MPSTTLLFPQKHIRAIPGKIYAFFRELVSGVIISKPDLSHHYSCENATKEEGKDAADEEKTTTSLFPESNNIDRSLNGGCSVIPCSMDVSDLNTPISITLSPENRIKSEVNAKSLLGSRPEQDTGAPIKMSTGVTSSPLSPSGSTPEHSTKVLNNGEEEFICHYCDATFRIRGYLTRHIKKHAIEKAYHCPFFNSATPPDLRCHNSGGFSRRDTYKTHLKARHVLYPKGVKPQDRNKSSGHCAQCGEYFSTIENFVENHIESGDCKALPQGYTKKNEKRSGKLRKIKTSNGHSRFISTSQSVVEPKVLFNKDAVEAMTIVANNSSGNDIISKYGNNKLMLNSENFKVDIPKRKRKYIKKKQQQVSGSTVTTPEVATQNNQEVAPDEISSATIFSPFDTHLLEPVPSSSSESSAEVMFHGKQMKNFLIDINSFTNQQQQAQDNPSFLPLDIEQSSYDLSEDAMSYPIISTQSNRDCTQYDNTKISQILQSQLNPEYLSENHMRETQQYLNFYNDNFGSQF
Description: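 Universal 'all 10-mer' protein binding microarrays (Agilent AMADID 015681) probed with GST-tagged S. cerevisiae TFs (full-length or DBD) made by in vitro transcription/translation (PURExpress), about 100-200 nM. Bound TF was detected with fluorescent anti-GST. Each ungapped 8-mer (which stands for itself and its reverse complement) is scored by the PBM enrichment score (E-score), a modified Wilcoxon-Mann-Whitney statistic from -0.5 to +0.5, computed with the Universal PBM Analysis Suite. Scale: above 0.35 generally sequence-specific binding.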

Sequence	PBM E-score
GCTTCGCC	-0.0679
GTACGGTA	0.147
AAGCCGCG	0.418
CAATGCCG	0.374
AATGCACT	0.109
AAAACGCC	0.386
CAAAGCCC	-0.0858
AAAGCAAC	0.0791
ACAGCTCT	-0.306
CCGAACGG	0.334
GCCACGGA	0.163
CGAACGGC	0.467
AACGGGCT	-0.293
TCCCATCA	-0.201
CACTGCCC	-0.071
AATTACTC	0.144
GACGGCTC	0.307
CCCGCTGA	-0.297
CGTACGGC	0.482
ACCCTTTC	-0.15
CAAGCGGG	-0.168
CTATCGCC	0.0882

Sequence	PBM E-score
CCGGCGTC	0.0446
GGGCGGTA	-0.128
ACCCCGCT	-0.174
ACTAAAGT	-0.0712
CAATACGA	0.143
CTGCCTCA	-0.0442
ATCGTCTG	0.0798
ATGGCATC	0.186
GTTGGGTA	-0.109
CCGTGCCG	0.47
GTGTGTTA	0.029
AGCCACTC	0.0834
CAGGGGCA	-0.0911
CGCAAAAG	0.0708
AGGGCTAT	-0.325
CGACAGGC	-0.0711
CTCTGGGC	-0.215
ACCTGTAA	0.00569
ACTTATCC	-0.0589
GTGCCGCA	0.483
CAAGCTAC	-0.171
TGAGAAAA	0.116

Sequence	PBM E-score
AGCGCCGG	0.174
CTTCTAAA	0.168
AGGCGTCA	0.172
AAGGCAAC	0.274
CGACGCCA	0.106
ACTCTGAG	-0.046
ATCCGTAC	0.28
AGGCGCCC	0.232
AGCCAGCA	-0.297
CCGGCGCC	0.367
CAACGGCG	0.429
AGCCTCGA	-0.172
ACAAGATG	-0.052
CGGCGGCA	0.418
GGGCATGA	-0.0369
GACGGCAA	0.325
GGTGCGAC	-0.0804
AACAGTAC	0.0276
AGGCGACT	0.0881
AACATAGG	0.0786
CTCGCCGA	-0.0672
CTCCGCCC	-0.192

Sequence	PBM E-score
CACCGTAG	-0.0209
ACAGAGAA	-0.0516
AGAACATA	0.00125
GCTATCCA	-0.0017
GGGCCTGA	-0.296
GCCTCACC	0.327
ACGTACGG	0.292
CAGCACGG	0.333
AAAGCCTC	0.204
ACGGCACA	0.479
CGTCTTAG	0.0086
GTCTACAA	-0.0248
CAATAACC	0.0421
AAGCTGTG	-0.106
AAGAGGCG	0.298
CGTGCCGC	0.475
CCCAGTCG	-0.267
AGGCGGCG	0.391
GGATGTGA	-0.084
ACGCCTCA	0.313
GCCATCGA	0.0584
CGCCGAAC	0.347
